ASM inhibitor – blocks human secretory acid sphingomyelinase. placental ASM, HMU-PC fluorogenic substrate, 60 min. Potency, µM (doses to about 57.5 µM), for inactives: at the highest dose activity change, negative = inhibition, most hits filed as inhibitors. actives 0.006% (n = 340,000). AID 504937; also: potency is read from the fitted curve at half-maximal effect
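Steps: dispense placental human ASM, pin compound, wait 10 min at room temperature, add HMU-PC0 substrate at 9 uM final, incubate 60 min at 37 °C, add stop solution raising pH to 10, read fluorescence.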
TSHR antag – antagonists of human thyroid stimulating hormone receptor; TSHR-expressing cells, TSH-stimulated cAMP HTRF, 2 h; active compounds read low; activity change, negative = inhibition, % at 11.5 µM; actives 0.2% (n = 330,000);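 active = activity change below a set negative limit, meaning inhibition stronger than a set level, cut at about -70% in these data; inconclusive = activity change between two set negative limits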; also: % is scaled to controls: 0 for no effect and ±100 for the full control effect
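Cell-based HTRF cAMP assay; TSHR cells + compound, TSH EC80 (4nM final), 2 h, 37 deg C. Lysis with anti-cAMP cryptate and cAMP-d2, 30 min RT, read 665/620 nm.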
Apoferritin bind – binds horse apoferritin like a general anesthetic | P02791 | apoferritin/1-aminoanthracene competitive binding, fluorescence | Potency, µM (series often up to 77.5 µM), without a hit: top-dose activity change, negative = displacement, actives largely listed as inhibitors | actives 0.074% (n = 350,000); also: potency is read from the fitted curve at half-maximal effect; % is scaled to controls: 0 for no effect and ±100 for the full control effect; nearly all actives have a fitted effect of over 20% in size
Target sequence (P02791 2-175 limits assumed): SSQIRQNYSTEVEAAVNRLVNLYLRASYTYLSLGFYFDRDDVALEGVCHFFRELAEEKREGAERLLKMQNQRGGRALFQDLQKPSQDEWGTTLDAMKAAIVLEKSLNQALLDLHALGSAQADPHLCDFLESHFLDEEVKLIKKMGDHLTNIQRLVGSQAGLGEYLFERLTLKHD
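Read-out: endpoint 1-AMA fluorescence, excitation 380 nm and emission 535 nm, after compounds sit 10 min at room temperature with 10 uM horse-spleen apoferritin in 50% saturated 1-AMA/PBS. Values come from four-parameter Hill fits.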
TSG101-PTAP inh – blocks PTAP/TSG101 interaction to inhibit HIV-1 budding | Q99816 | Fluorescence polarization, FITC-PTAP peptide / Tsg101 binding | Potency, µM (doses to about 115 µM), without a hit: at the highest dose activity change, negative = inhibition, most hits filed as inhibitors | 340,000 tested, under 10 active | AID 493005; active = well fitted inhibition curve with a large enough effect in the main read-out, with a control signal flat, not every such curve was filed as active; inconclusive = small, poorly fitted or top-dose-only effect, or effect the other way, or a change in a side signal; inactive = no such curve, though single readings can be large or run the other way; also: potency is read from the fitted curve at half-maximal effect; % of control where 0% means no effect
Target sequence (Q99816 whole entry, looked up): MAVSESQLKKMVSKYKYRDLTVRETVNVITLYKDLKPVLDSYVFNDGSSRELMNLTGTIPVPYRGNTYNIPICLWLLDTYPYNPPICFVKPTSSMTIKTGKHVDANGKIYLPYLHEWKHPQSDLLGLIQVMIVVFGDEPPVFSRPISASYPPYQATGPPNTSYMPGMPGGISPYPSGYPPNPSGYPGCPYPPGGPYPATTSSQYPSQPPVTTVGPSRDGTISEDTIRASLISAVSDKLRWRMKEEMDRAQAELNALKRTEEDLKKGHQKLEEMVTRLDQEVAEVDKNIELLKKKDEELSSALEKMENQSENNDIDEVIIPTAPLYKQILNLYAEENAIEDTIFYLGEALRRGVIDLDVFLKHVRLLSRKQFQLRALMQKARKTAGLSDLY
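Compounds were pin-transferred onto Tsg101 binding domain (10 uM final) in HEPES pH 7.5 buffer, then FITC-PTAP peptide was added at 50 nM final. After 20 min at RT, polarization reported peptide displacement across a qHTS concentration series.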
BRCA1 expr act – activators of BRCA1 expression. MCF7-BRCA1-FFLuc reporter, luminescence, 48 h; response scale: scaled: vehicle 0%, 10 µM genistein 100%. Potency, µM (doses to about 46.1 µM), without a hit: top-dose activation, hits mostly activators. actives 1.1% (n = 380,000). AID 624202; also: potency is read from the fitted curve at half-maximal effect; nearly all actives have a fitted effect of over 80% in size
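Reporter cells (MCF7, BRCA1 promoter-firefly luciferase) received library compounds across a concentration series for 48 h. End-point luminescence was measured and concentration-effect curves derived after normalization.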
Starred values were filed as active, the others as inactive; ? = inconclusive; / = no result shown; ! = repeats disagree; [ ] = another dose, or the depositor's remark. Most compounds without a hit are left out; they make up all but 1.2% or so of the library. Unless noted, calls follow the shape of the dose curve; as a rule, active = well fitted curve in the direction sought with a large enough effect; inconclusive = small, poorly fitted or top-dose-only effect, or another doubt; inactive = no such curve, though single readings can be large; an effect the other way counts as inactive or inconclusive.

SMILES | ASM inhibitor | TSHR antag | Apoferritin bind | TSG101-PTAP inh | BRCA1 expr act
Cc1ccc(NC(=O)C2Cc3ccccc3C(=O)O2)cc1 (stereo not given) | -1% | -7 | -14% | -10% | 4µM*
COc1ccc(-c2coc3cc(OC4OC(CO)C(O)C(O)C4O)ccc3c2=O)cc1 (stereo not given) | -1% | -3 | -5% | -9% | ?
CC1(C)OC(=O)C2(Cc3cc(C(F)(F)F)ccc3N3CCCCC32)C(=O)O1 (stereo not given) | / | / | / | / | 13%
CCOC(=O)CCN1C(=O)[C@H]2[C@H]3[C@H](O)[C@H](O)C/C(=N/OC/C=C(\C)CCC=C(C)C)[C@H]3CC[C@@H]2C1=O | / | / | -3%[15.3 µM] | / | /
Cc1ccc(NC(=O)c2cnn3c2NC(=C2CC2)C=C3C(F)F)cc1 | / | / | / | / | 22%
Nc1c(-c2ccc(Cl)cc2)nnn1-c1ccccc1 | 3% | 5 | 3% | 1% | 7.1µM*
O=C(Nc1ccc2c(c1)N(S(=O)(=O)c1cccs1)CCC2)c1c(F)cccc1F | -6% | -14 | / | 0% | -42%
COc1ccc(NC(=O)/C=C/c2cccc(F)c2)cn1 | 1% | -8 | 2% | -18% | 7.1µM*
Cc1noc(C)c1-c1ccc2ncnc(NCc3ccco3)c2c1 | / | / | 0% | / | /
CCOc1ccc2oc(C(=O)Nc3ccc4c(c3)OCO4)c(C)c2c1 | 10% | -24 | 6% | -4% | 2.8µM*
Cc1cc(Cl)ccc1OCC(=O)N1CCCCC1 | 2% | -4 | -8% | -1% | 11µM*
COc1ccc(C2=Nn3c(nnc3-c3ccc(OC)c(OC)c3)SC2)cc1 | / | / | -14% | / | /
COc1ccc(/C=N/Nc2ncc(Br)cn2)c(OC)c1 | 3% | 12 | -4% | -2% | 10µM*
CCOC(=O)N1CCN(/[N+]([O-])=N/Oc2ccc(C(F)(F)F)cc2[N+](=O)[O-])CC1 | / | / | / | / | 0%
CC1CCN2c3cc(Cl)ccc3CC3(C(=O)OC(C)(C)OC3=O)C2C1 (stereo not given) | / | / | / | / | 9%
Cc1cc(C(C)(C)C)ccc1NC(=O)CC(C)(C)CC(=O)O | -3% | 12 | 8% | 1% | 13µM*
CC1=C/C(=C\c2ccc(N(C)C)cc2)c2ccccc21 | / | / | / | / | -17%
CC(NC(=O)COC(=O)Cc1ccsc1)C1CC2CCC1C2 (stereo not given) | 1% | 8 | 16µM* | -10% | 4%
Nc1c(C(=O)Nc2ccccc2)nnn1-c1ccc2c(c1)OCCO2 | 24% | -5 | -14% | 0% | 68%
CCc1c(C)nc2cc(-c3ccc(OC)cc3)[nH]n2c1=O | 0% | -12 | -13% | -2% | 8.9µM*
COc1ccc(-c2noc(-c3ccoc3C)n2)cc1OC | -3% | 7 | ? | -2% | 4.5µM*
COc1ccc2nc(NC(=O)c3cc(C)oc3C)sc2c1 | 4% | 1 | 0% | -8% | 5µM*
O=C(NNC(=S)Nc1ccccc1Cl)c1ccccc1Cl | 3% | -33 | -16% | -2% | 10µM*
CCCCn1nc(NC(=O)CCC)c2cc3cc(OC)ccc3nc21 | 384% | -7 | 42% | -1% | 13µM*
Cc1cc(OCc2cc(C(=O)N(C)CCc3cnn(C)c3)no2)cc(C)c1Cl | 0% | -3 | -24% | -6% | 10µM*
SMILES | ASM inhibitor | TSHR antag | Apoferritin bind | TSG101-PTAP inh | BRCA1 expr act
CCc1nnc(NC(=O)c2cccc(NC(=O)C(C)C)c2)s1 | -3% | -2 | -14% | -6% | 11µM*
COc1cc2nc(NC3CCN(C)CC3)nc(NC3CCN(C)CC3)c2cc1OC | / | / | / | / | 0%
CC(/C=C/c1ccccc1F)=N\NC(=O)c1ccccc1 | -3% | -7 | -15% | 0% | 3.2µM*
Clc1ccc(-c2cn3cccnc3n2)cc1 | 269% | -6 | -3% | 2% | ?
COc1ccc(CC(=O)Nc2cccc(-c3nnc(-c4cccc(C)c4)o3)c2)cc1OC | -3% | -92* | -2% | 1% | 0%
Clc1ccc(-c2nc(CSc3ccccn3)cs2)cc1 | / | / | / | / | 10µM*
Clc1ccc(-c2csc(N3CCCCCC3)n2)cc1 | -2% | 3 | -10% | 51% | 0%
Nc1nc(SCc2ccccc2)ns1 | 0% | -2 | ? | -1% | 11µM*
COC(=O)[C@H](CC(C)C)NC(=O)c1ccc(NC[C@@H](N)CS)cc1-c1cccc2ccccc12 | / | / | -20% | / | /
CCOc1ccc2nc(N3CCCC(C(=O)NCC4CCCO4)C3)sc2c1 (stereo not given) | -1% | -10 | 4% | -4% | 10µM*
O=C(O)c1ccc(C=NN2CCCCCC2)cc1 | 3% | / | / | -2% | 104%
Nc1nc(N)c2c(Oc3ccc(F)cc3)cccc2n1 | / | / | / | / | -7%
OCC1=C[C@@H](O)[C@@H]2C=CO[C@@H](OC3O[C@H](CO)[C@@H](O)[C@H](O)[C@H]3O)[C@H]12 (stereo not given in full) | / | / | 4% | / | /
CCc1cc2c(=O)n(CC(C)C)cnc2s1 | 6% | -1 | -16% | -4% | 11µM*
COc1cc(-c2nnc(COc3ccc(Cl)cc3C)o2)cc(OC)c1OC | -17% | 4 | 9% | 0% | -11%
Cc1ccc2nc(-c3ccccn3)oc2c1 | 2% | -21 | -12% | -6% | ?
COc1cc([C@@H]2c3cc4c(cc3[C@@H](OC3OC5COC(C)OC5C(O)C3O)[C@H]3COC(=O)[C@H]23)OCO4)cc(OC)c1O (stereo not given in full) | / | / | -1% | / | /
COc1ccc(-c2nc3ccc(NC(C)=O)cc3c(=O)n2Cc2cccc(Cl)c2)cc1COc1ccc(NC(C)=O)cc1 | / | / | / | / | -19%
O=C(Nc1nccs1)c1ccc(COc2ccccc2)o1 | -1% | 8 | -8% | 1% | 5.6µM*
CC1(CCc2ccccc2)NC(=O)N(CC(=O)N2CC(=O)Nc3ccccc32)C1=O (stereo not given) | -2% | -77* | 8% | -1% | 0%
CCN1C(=O)CC(N2CCN(c3ccc(Cl)cc3)CC2)C1=O (stereo not given) | -4% | 5 | -9% | -2% | 3%
CCc1ccc(NC(=O)N2CCC(c3ccccc3)C2)cc1 (stereo not given) | -1% | -8 | -20% | -5% | ?

Screening data from PubChem BioAssay.
